Measurements published in PubChem BioAssay AID1159580 (chemical genetic matrix, 2015).
“And” between values parts separate entries of the source, which are not always exact repeats. Identical values can stand only once. About 2,000 (36%) of roughly 5,500 compounds were called active. Another 18% or so got no clear call; they are omitted. Rule as the data show it: active = normalized growth mostly below about 0.91 (no sharp cut-off); inconclusive = no clear call, values can overlap the other calls; inactive = mostly above about 0.92. Some of the results follow.

Assay: chemical genetic growth profiling, strain panel (AID 1159580);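 also: tested at 20 µM; growth read once vehicle control cultures reached saturation at 30 °C; 1 = growth at the plate median or of vehicle wells; lower values mean less growth of the strain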
Conditions: S. cerevisiae deletion strains, growth OD
[1] = locus YAL013W, strain DEP1, hits give low values
[2] = locus YBR229C, strain ROT2, hits give low values
[3] = locus YCL061C, strain MRC1, hits give low values
[4] = locus YDL101C, strain DUN1, hits give low values
[5] = locus YEL061C, strain CIN8, hits give low values
[6] = locus YGR078C, strain PAC10, hits give low values
[7] = locus YHR030C, strain SLT2, hits give low values
[8] = locus YJR043C, strain POL32, hits give low values
[9] = locus YJR075W, strain HOC1, hits give low values
[10] = locus YLR039C, strain RIC1, hits give low values
[11] = locus YLR262C, strain YPT6, hits give low values
[12] = locus YMR263W, strain SAP30, hits give low values
[13] = locus YNL153C, strain GIM3, hits give low values
[14] = locus YNL322C, strain KRE1, hits give low values

Measured: normalized growth

Cc1ccc(OCc2nnc(SCC(=O)Nc3cccc4c3OCO4)n2-c2ccccc2)c2c1CCC2
inactive: [1] 1.01 | [2] 1.01 | [3] 1 | [4] 0.992 | locus YDR150W, strain NUM1, hits give low values 0.982 | [5] 0.99 | [6] 1 | locus YGR229C, strain SMI1, hits give low values 0.993 | [7] 1 | locus YHR087W, strain rtc3, hits give low values 0.992 | [8] 1 | [9] 1.01 | locus YKL190W, strain CNB1, hits give low values 0.973 | [10] 0.991 | locus YLR058C, strain SHM2 (second series), hits give low values 1.01 | locus YLR085C, strain ARP6, hits give low values 0.995 | [11] 0.985 | locus YML094W, strain GIM5, hits give low values 0.98 | locus YMR219W, strain ESC1, hits give low values 0.999 | [12] 1.01 | locus YNL128W, strain TEP1, hits give low values 0.984 | [13] 1 | locus YNL298W, strain CLA4 (second series), hits give low values 0.988 | [14] 0.992 | locus YNR030W, strain Alg12, hits give low values 0.995 | locus YPL055C, strain LGE1, hits give low values 0.991 | locus YPL241C, strain CIN2, hits give low values 0.999 | locus YPR135W, strain CTF4, hits give low values 1.02

C[C@H](CCC(=O)O)[C@H]1CCC2C3C(CC[C@@]21C)[C@@]1(C)CC[C@@H](O)C[C@H]1C[C@H]3O (some centres undefined)
active: locus YDR137W, strain rgp1, hits give low values 0.786 | locus YLR262C, strain YPT6 (second series), hits give low values 0.799 | locus YOL147C, strain pex11, hits give low values 1.07 [resistant] | locus YOR231W, strain MKK1, hits give low values 0.849
inactive: [1] 1.02 | locus YAL021C, strain ccr4, hits give low values 1.01 | locus YAL026C, strain drs2, hits give low values 0.987 | locus YAL030W, strain snc1, hits give low values 1.02 | locus YBL061C, strain skt5, hits give low values 1.02 | locus YBR009C, strain hhf1, hits give low values 0.973 | locus YBR021W, strain FUR4, hits give low values 1.02 | locus YBR023C, strain chs3, hits give low values 1.01 | locus YBR171W, strain sec66, hits give low values 1 | [2] 1.02 | locus YBR231C, strain swc5, hits give low values 1.03 | locus YBR279W, strain paf1, hits give low values 1.01 | locus YCL011C, strain gbp2, hits give low values 1 | locus YCL016C, strain dcc1, hits give low values 0.982 | locus YCL029C, strain bik1, hits give low values 1.05 | [3] 0.998 | locus YCL069W, strain vba3, hits give low values 1.02 | locus YCR088W, strain abp1, hits give low values 1.02 | locus YDL005C, strain med2, hits give low values 1.01 | locus YDL035C, strain GPR1, hits give low values 0.985 | locus YDL040C, strain nat1, hits give low values 1.01 | locus YDL074C, strain BRE1, hits give low values 1.09 | [4] 1.02 | locus YDL134C, strain PPH21, hits give low values 1 | locus YDL185W, strain tfp1, hits give low values 1.07 | locus YDL192W, strain arf1, hits give low values 1.05 | locus YDR001C, strain nth1, hits give low values 1.02 | locus YDR069C, strain doa4, hits give low values 1.01 | locus YDR101C, strain arx1, hits give low values 1.04 | locus YDR159W, strain sac3, hits give low values 1.02 | locus YDR162C, strain NBP2, hits give low values 1.02 | locus YDR195W, strain ref2 1.13 | locus YDR297W, strain sur2, hits give low values 1.02 | locus YDR318W, strain mcm21, hits give low values 1.03 | locus YDR334W, strain swr1, hits give low values 1.04 | locus YDR335W, strain msn5, hits give low values 1.02 | locus YDR388W, hits give low values 1.04 | locus YDR392W, strain spt3, hits give low values 0.923 | locus YDR502C, strain sam2, hits give low values 1.04 | locus YEL003W, strain gim4, hits give low values 0.998 | locus YEL037C, strain rad23, hits give low values 1.02 | locus YEL061C, strain CIN8 (second series), hits give low values 1.02 | [5] 1.02 | locus YER015W, strain faa2, hits give low values 1.05 | locus YER016W, strain bim1, hits give low values 1.01 | locus YER110C, hits give low values 1.05 | locus YER111C, strain swi4, hits give low values 1.02 | locus YER155C, strain BEM2 (second series), hits give low values 1.05 | locus YER155C, strain BEM2, hits give low values 1.04 | locus YER167W, strain BCK2, hits give low values 1.03 | locus YFR010W, strain ubp6, hits give low values 1.03 | locus YGL078C, strain dbp3, hits give low values 0.953 | locus YGL086W, strain mad1, hits give low values 1.03 | locus YGL167C, strain pmr1, hits give low values 1.02 | locus YGL173C, strain kem1, hits give low values 0.969 | locus YGL227W, strain vid30, hits give low values 1.02 | locus YGL240W, strain doc1, hits give low values 1.02 | locus YGL248W, strain PDE1, hits give low values 1.01 | locus YGL253W, strain hxk2, hits give low values 1.01 | [6] 1.03 | locus YGR135W, strain pre9, hits give low values 1.02 | locus YGR252W, strain gcn5, hits give low values 0.929 | locus YHR013C, strain ard1, hits give low values 1.06 | locus YHR027C, strain rpn1, hits give low values 1.01 | [7] 1.05 and 0.889 | locus YHR079C, strain IRE1 (second series), hits give low values 1.05 | locus YHR079C, strain IRE1, hits give low values 0.87 | locus YHR094C, strain hxt1, hits give low values 1.05 | locus YHR129C, strain ARP1, hits give low values 1.03 | locus YHR142W, strain chs7, hits give low values 0.993 | locus YHR200W, strain rpn10, hits give low values 1.06 | locus YIL066C, strain RNR3, hits give low values 1.03 | locus YIL073C, strain SPO22, hits give low values 1.12 | locus YIL125W, strain kgd1, hits give low values 1.05 | locus YIR030C, strain dcg1, hits give low values 1.05 | locus YJL092W, strain hpr5, hits give low values 1.03 | locus YJL095W, strain BCK1 (second series), hits give low values 1.02 | locus YJL095W, strain BCK1, hits give low values 1.04 and 0.89 | locus YJL115W, strain asf1, hits give low values 1.03 | locus YJL129C, strain trk1, hits give low values 1.03 | locus YJL134W, strain LCB3, hits give low values 1.03 | locus YJL154C, strain vps35, hits give low values 1.03 | locus YJL164C, strain tpk1, hits give low values 0.992 | locus YJL166W, strain qcr8, hits give low values 0.979 | locus YJL168C, strain set2, hits give low values 1.05 | locus YJL187C, strain SWE1 (second series), hits give low values 1 | locus YJL187C, strain SWE1, hits give low values 1.02 | [8] 0.999 | locus YJR066W, strain TOR1, hits give low values 0.862 | [9] 1.04 | locus YKL009W, strain mrt4, hits give low values 0.9 | locus YKL068W, hits give low values 1.03 | locus YKL085W, strain MDH1 (second series), hits give low values 1.03 | locus YKL085W, strain MDH1, hits give low values 1.03 | locus YKL160W, strain elf1, hits give low values 0.974 | locus YKR001C, strain vps1, hits give low values 1.09 | locus YKR026C, strain gcn3, hits give low values 1.03 | locus YKR091W, strain srl3, hits give low values 1.01 | locus YLL001W, strain dnm1, hits give low values 0.991 | locus YLL026W, hits give low values 1.02 | locus YLL041C, strain sdh2, hits give low values 1.03 | locus YLR027C, strain aat2, hits give low values 1.01 | [10] 1.02 | locus YLR058C, strain SHM2, hits give low values 1.01 | locus YLR102C, strain apc9, hits give low values 1.05 | locus YLR113W, strain HOG1, hits give low values 0.923 | locus YLR221C, strain rsa3, hits give low values 0.954 | locus YLR258W, strain gsy2, hits give low values 0.996 | [11] 0.99 | locus YLR268W, strain sec22, hits give low values 1.03 | locus YLR320W, strain mms22, hits give low values 0.955 | locus YLR330W, strain CHS5, hits give low values 1.04 | locus YLR342W, strain FKS1 (second series), hits give low values 1.04 | locus YLR342W, strain FKS1, hits give low values 1 | locus YLR357W, strain rsc2, hits give low values 1.09 | locus YLR370C, strain arc18, hits give low values 0.993 | locus YLR371W, strain rom2, hits give low values 1.07 | locus YLR384C, strain iki3, hits give low values 1.01 | locus YLR418C, strain cdc73, hits give low values 1.03 | locus YML016C, strain PPZ1, hits give low values 1.02 | locus YML032C, strain rad52, hits give low values 1.02 | locus YML120C, strain ndi1, hits give low values 0.962 | locus YML124C, strain tub3, hits give low values 1.05 | locus YMR058W, strain fet3, hits give low values 1.01 | locus YMR078C, strain ctf18, hits give low values 1.08 | locus YMR125W, strain sto1, hits give low values 1.04 | locus YMR129W, hits give low values 1.01 | locus YMR205C, strain PFK2, hits give low values 0.989 | locus YMR223W, strain ubp8, hits give low values 1.01 | locus YMR231W, strain pep5, hits give low values 0.993 | [12] 1.02 | locus YMR307W, strain GAS1, hits give low values 1.1 | locus YNL067W, strain RPL9B, hits give low values 0.999 | locus YNL071W, strain lat1, hits give low values 1.01 | [13] 1 | locus YNL183C, strain NPR1, hits give low values 0.854 | locus YNL209W, strain ssb2, hits give low values 1.02 | locus YNL233W, strain BNI4, hits give low values 1.05 | locus YNL248C, strain rpa49, hits give low values 1.01 | locus YNL250W, strain rad50, hits give low values 1.03 | locus YNL271C, strain bni1, hits give low values 1.01 | locus YNL298W, strain CLA4, hits give low values 0.977 | locus YNL307C, strain MCK1, hits give low values 1.04 | locus YNL322C, strain KRE1 (second series), hits give low values 1.02 | [14] 1.03 | locus YNR049C, strain mso1, hits give low values 1.01 | locus YNR052C, strain pop2, hits give low values 0.994 | locus YOL012C, strain htz1 1.83 | locus YOR001W, strain rrp6, hits give low values 0.979 | locus YOR061W, strain CKA2, hits give low values 1.06 | locus YOR069W, strain VPS5, hits give low values 1.03 | locus YOR070C, strain gyp1, hits give low values 1.01 | locus YOR080W, strain dia2, hits give low values 1.02 | locus YOR083W, strain WHI5, hits give low values 0.971 | locus YOR106W, strain vam3, hits give low values 0.928 | locus YOR136W, strain idh2, hits give low values 1.06 | locus YOR144C, strain elg1, hits give low values 1.04 | locus YOR184W, strain ser1, hits give low values 1.01 | locus YOR265W, strain rbl2, hits give low values 1.01 | locus YOR270C, strain vph1, hits give low values 0.964 | locus YOR290C, strain snf2, hits give low values 0.979 | locus YOR316C, strain cot1, hits give low values 1.05 | locus YPL051W, strain arl3, hits give low values 0.978 | locus YPL078C, strain atp4, hits give low values 0.982 | locus YPL106C, strain sse1, hits give low values 1.08 | locus YPL240C, strain hsp82, hits give low values 1.01 | locus YPL256C, strain CLN2, hits give low values 0.952 | locus YPR119W, strain clb2, hits give low values 1.03 | locus YPR141C, strain kar3, hits give low values 1.06 | locus YPR163C, strain tif3, hits give low values 1.06 | locus YPR167C, strain met16, hits give low values 1.05 | strain wtn01, hits give low values 1.06
